This is part of a sample that, as a whole, favours compounds with a hit. Of some 83,000 tested, about 20% had one in any assay.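 Results are percent growth after 48 hours of single-concentration exposure. 100 means growth as in untreated cells, lower positive values show inhibition; negative values down to -100 show cell death.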 Unmarked numbers belong to inactive results. Calls of active or inactive are those of the source.

The test system of the assay is NCI-H460 lung. The assay is described as follows: NCI-60 one-dose screen, 48 h (100 = growth as untreated, 0 = no growth, -100 = all killed). The settings on record: 10 µM unless noted. The procedure: Growth inhibition of the NCI-H460 human Non-Small Cell Lung tumor cell line is measured as a screen for anti-cancer activity. Cells are grown in 96 well plates and exposed to the test compound for 48 hours. Compounds are tested at a single concentration, which is 10^-5 M for most compounds. The reported endpoint is percent growth (GI% or GIPRCNT), where numbers from 0 - 100% represent growth inhibition, and numbers from -100% - 0 represent cell death. For example, a value of 40 represents 60% growth inhibition. A value of 0 means no net growth occurred over the course of the experiment. A value of -40 indicates 40% of cells at the beginning of the experiment died by the end of the experiment. A value of -100 means all cells are dead at the end of the experiment.
NCI-60 Human Tumor Cell Lines Screen was performed using the standard one-dose NCI protocol, which is described in more detail at https://dtp.cancer.gov/discovery_development/nci-60/default.htm.
Compounds with GIPRCNT values below 10 were considered active. Activity score was based on GIPRCNT using the following formula: […]
Score is 0 for GIPRCNT values of 100 or above, 50 for GIPRCNT values of 0, and 100 for GIPRCNT values of -100.
Consider `N#CC1=C(c2ccccc2)Nc2c(c(-c3ccc(Cl)cc3)nn2-c2ccccc2)C12C(=O)Nc1ccc(Cl)cc12` (stereo not given), for which the growth was 71.2%.
As to `CS(=O)(=O)Nc1cc(-c2ccc3ncnc(Nc4ccc5c(cnn5Cc5cccc(F)c5)c4)c3c2)cnc1Cl`, the growth is 22.8%.
As for `N=C(N)c1ccc(-c2ccc(-c3ccccc3)o2)cc1`, the figure is -73.1% (active); as for `CSc1nc2ncc([N+](=O)[O-])c(=O)n2[nH]1`, 103%.
For `CN(C)S(=O)(=O)c1cccc(C(=O)Nc2nc(-c3ccc(F)c(F)c3)cs2)c1` the value was 49.4%.
As for `O=C1/C(=C/c2ccc([N+](=O)[O-])cc2)COc2ccc(O)cc21`, the figure is 97.9%.
For `CN1CCc2nc3sc(C(N)=O)c(N)c3c(-c3cccs3)c2C1`, the growth was 30.4%.
Consider `CC(C)(Sc1cc(C(C)(C)C)c(OC(=O)CCCC(=O)O)c(C(C)(C)C)c1)Sc1cc(C(C)(C)C)c(OC(=O)CCCC(=O)O)c(C(C)(C)C)c1`, for which the growth is 9.34% (active).
As for `COC1/C=C/OC2(C)Oc3c(C)c(O)c4c(O)c(c(/C=N/Nc5ccc([N+](=O)[O-])cc5[N+](=O)[O-])c(O)c4c3C2=O)NC(=O)C(C)=C/C=C/C(C)C(O)C(C)C(O)C(C)C(OC(C)=O)C1C` (stereo not given), the figure is 59.5%; as for `CN(C)CCNC(=O)c1cc2c3cc(Cl)ccc3[nH]c2c2ncccc12`, -0.295% (active); as for `Cc1cc(C)c2c(c1)N(C)c1ncnc(-n3cnc4cc(C)ccc43)c1CC2C` (stereo not given), 7.26% (active).
Take `O=C1/C(=C/c2cn(-c3ccccc3)nc2-c2ccccc2)SC(=S)N1C1CCCCC1`: the growth is 103%.
For `CC/C(=C(/c1ccc(Cl)cc1)c1ccc(OCCN(C)C)cc1)c1ccc(Cl)cc1` the value was 37.3%.
For `Oc1c(I)cc(I)cc1CNCc1ccccn1`, the growth is 19.9%.
For `COc1ccc(/C=C(\C#N)n2nnc3cc(Cl)ccc32)cc1`, the growth is 1.99% (active).
For `O=C(CN1CCOCC1)Nc1nc(-c2cc3ccccc3oc2=O)cs1` the value was 103%.
Consider `O=C(Nc1cccc(-c2ccc(N3CCOCC3)nn2)c1)Nc1cccc(C(F)(F)F)c1`, for which the growth was 79.1%.
As for `CCN(CC)c1ccc(\C=N/N=C(N)/C(N)=N\N=C/c2ccc(N(CC)CC)cc2)cc1`, the figure is 109%; as for `CNc1nnc2n(-c3ccccc3)c(=O)c3cnn(-c4ccccc4)c3n12`, 106%; as for `COc1cc2cc(NCc3cccc(Cl)c3)nc(C)c2cc1OC`, 22.7%.
Consider `C=C1C(=O)O[C@H]2[C@H]1CC/C(Cn1cc(-c3ccccc3)nn1)=C\CC[C@@]1(C)O[C@@H]21`, for which the growth is 51.8%.
Regarding `NC(=O)CSc1oc(-c2ccccc2)nc1S(=O)(=O)c1ccc(Br)cc1`, the growth was 71.6%.
For `COc1ccc(C(=O)C/C(=C\c2ccc(Cl)cc2)C(=O)NCc2ccccc2)cc1` the value was 74.4%; for `Cc1ccc2c(n1)C(=O)C(Br)=C(CC(C)C)C2=O`, 105%; for `O=C(Nc1ccccc1O)c1ccc(CNC(=O)c2sccc2Nc2ccnc(C(F)(F)F)c2)cc1`, 42%.
For `O=C1/C(=C\c2ccc3nccnc3c2)SC(=S)N1CCc1ccc(O)cc1` the value was 102%.
With `COc1cc(C2c3cc(OC(C)=O)c(OC)cc3CC3C(=O)OCC32)ccc1OC(C)=O` (stereo not given), the growth is 109%.
On to `C=CCc1c(O)c(C(=O)/C=C/c2ccccc2)c(OC)c2ccoc12`, for which the growth was 16.8%.
For `COc1ccc2c(c1)c(-c1nc(-c3c[nH]c4ccncc34)cs1)cn2C` the value was -78.2% (active); for `COc1ccc(/C=C(\C#N)n2nnc3cc(F)c(F)cc32)cc1`, 87.8%.
As for `Cc1cccc(/C=C/c2c(C(=O)/C=C/c3ccccc3)c(C)nc3ccccc23)c1`, the figure is -71.8% (active).
For `COC(=O)Nc1nc2ccc(S(=O)c3ccccc3)cc2[nH]1` (stereo not given) the value was 60.3%.
On to `N#CC(C#N)N=Nc1ccc(Br)cc1`, for which the growth was 95.8%.
Turning to `COc1ccc(C2=Nc3c(N)nc(N)nc3NC(c3cccc(Nc4ccnc5cc(C(F)(F)F)ccc45)c3)C2)cc1` (stereo not given), the growth is 59.3%.
On to `CCSc1oc(-c2ccccc2)nc1[P+](c1ccccc1)(c1ccccc1)c1ccccc1`, for which the growth was 0.695% (active).
For `Clc1ccc(/C=N\N=C\c2ccc(Cl)c(Cl)c2)cc1Cl` the value was 47.1%; for `CCOC(=O)C1=C(c2ccccc2)N=C2SC=C(c3ccc(Cl)cc3)N2C1c1ccc(Br)cc1` (stereo not given), 85%.
`Cc1cc(N2CCN(CCNc3ccnc4cc(Cl)ccc34)CC2)nc(N2CCOCC2)n1`: the growth is 64.6%.
For `COc1ccccc1N1CCCCC1` the value was 109%.
For the compound `Cc1cc(C(=O)O)c(C)n1-c1cccc(C(=O)O)c1`, the growth is 35.1%.
